Laboratory results published in PubChem BioAssay (EPA / NIEHS).
Where “and” joins values, the source holds several entries; their conditions need not be identical. Equal values may be shown once. Records with an inconclusive call do not appear. Calls of active or inactive are those of the source. The calls were made as follows: active = hit-call score of the fitted dose curve at least 0.9, where 1 is the maximum; inconclusive = response in the unintended direction; inactive = score below 0.9.

Assays:
[1] = target: Cellular tumor antigen p53 (Homo sapiens) (UniProt P04637); assay: TOX21_p53_BLA_p5_ratio: Tox21 HCT-116 p53 Agonism Beta-lactamase Assay, Ratio, Phase 5 (AID 2283599)
Summary of the method: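 HCT-116 p53-bla cells (4000/well) plated 5 h, dosed with compound (217-fold DMSO dilution) for 16 h at 37 C; CCF4-AM substrate 2 h at room temperature. Activity is the 460/530 nm emission ratio (405 nm excitation), fitted in gain-of-signal direction versus DMSO.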

[2] = Tanguay_ZF_120hpf_MORT_legacy: (Legacy) Oregon State University Tanguay Lab 120 Hour Post-fertilization zebrafish Assay for Mortality (AID 2283633);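 as to AC50: fitted as increase in binary mortality versus DMSO negative control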
Summary of the method: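 Mortality endpoint from a multiplexed whole-embryo zebrafish screen. Dechorionated wild-type embryos received compound at 6 hpf and remained under static exposure at 28C until 120 hpf, with death noted as a present/absent call.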

[3] = Tanguay_ZF_120hpf_YSE_legacy: (Legacy) Oregon State University Tanguay Lab 120 Hour Post-fertilization zebrafish Assay for Yolk Sac Edema (AID 2283634);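 as to AC50: actives raise the incidence of yolk sac edema above the DMSO baseline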
Summary of the method: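 Readout: presence or absence of yolk sac edema at 120 hpf, fitted upward against DMSO controls. Exposure ran statically from 6 hpf in dechorionated embryos kept at 28C.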

[4] = Tanguay_ZF_120hpf_AXIS_legacy: (Legacy) Oregon State University Tanguay Lab 120 Hour Post-fertilization zebrafish Assay for Body Axis Malformation (AID 2283635);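 as to AC50: potency for an increased fraction of larvae scored with body axis malformation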
Summary of the method: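 Static 6–120 hpf chemical exposure of dechorionated wild-type 5D zebrafish, one per well at 28C; morphology endpoint scored binary at 120 hpf relative to DMSO control.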

[5] = Tanguay_ZF_120hpf_EYE_legacy: (Legacy) Oregon State University Tanguay Lab 120 Hour Post-fertilization zebrafish Assay for Eye Malformation (AID 2283636);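 also: binary presence or absence of eye malformation scored by brightfield in 120 hpf larvae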
Summary of the method: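 Dechorionated Tropical 5D zebrafish embryos, one per well from 6 hpf, static exposure to 120 hpf at 28C, 0.64% DMSO. Eye malformation scored present/absent by brightfield; dead embryos not scored.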

[6] = Tanguay_ZF_120hpf_SNOU_legacy: (Legacy) Oregon State University Tanguay Lab 120 Hour Post-fertilization zebrafish Assay for Snout Malformation (AID 2283637)
Summary of the method: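 Dechorionated tropical 5D wild-type zebrafish embryos exposed statically from 6 to 120 hpf at 28C, one per well, in 0.64% DMSO. Snout malformation scored as present/absent by brightfield at 120 hpf; dead embryos not scored.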

[7] = Tanguay_ZF_120hpf_JAW_legacy: (Legacy) Oregon State University Tanguay Lab 120 Hour Post-fertilization zebrafish Assay for Jaw Malformation (AID 2283638);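 as to AC50: active means more embryos with jaw malformation than DMSO controls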
Summary of the method: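 Static waterborne exposure of dechorionated wild-type (Tropical 5D) zebrafish from 6 to 120 hpf at 28C, 0.64% DMSO vehicle; 5uM trimethyltin chloride served as positive control. Jaw morphology recorded as binary at 120 hpf.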

[8] = Tanguay_ZF_120hpf_OTIC_legacy: (Legacy) Oregon State University Tanguay Lab 120 Hour Post-fertilization zebrafish Assay for Otic Vesicle Malformation (AID 2283639)
Summary of the method: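 Otic vesicle malformation is read as a yes/no morphology call at 120 hpf. Exposure is static at 28C with 0.64% (vol/vol) DMSO; embryos that die are excluded from non-mortality endpoints.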

[9] = target: Cellular tumor antigen p53 (Homo sapiens) (UniProt P04637); assay: TOX21_p53_BLA_p4_ratio: Tox21 HCT-116 p53 Agonism Beta-lactamase Assay, Ratio, Phase 4 (AID 2283601)
Summary of the method: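 HCT-116 p53 beta-lactamase reporter cells (4000/well) preincubated 5 h, then compound (217-fold dilution of DMSO stock) for 16 h at 37C. CCF4-AM substrate added 2 h at room temperature; 460/530 nm emission ratio fitted upward versus DMSO.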

Chain of Cellular tumor antigen p53 (Homo sapiens) (P04637 whole entry, looked up): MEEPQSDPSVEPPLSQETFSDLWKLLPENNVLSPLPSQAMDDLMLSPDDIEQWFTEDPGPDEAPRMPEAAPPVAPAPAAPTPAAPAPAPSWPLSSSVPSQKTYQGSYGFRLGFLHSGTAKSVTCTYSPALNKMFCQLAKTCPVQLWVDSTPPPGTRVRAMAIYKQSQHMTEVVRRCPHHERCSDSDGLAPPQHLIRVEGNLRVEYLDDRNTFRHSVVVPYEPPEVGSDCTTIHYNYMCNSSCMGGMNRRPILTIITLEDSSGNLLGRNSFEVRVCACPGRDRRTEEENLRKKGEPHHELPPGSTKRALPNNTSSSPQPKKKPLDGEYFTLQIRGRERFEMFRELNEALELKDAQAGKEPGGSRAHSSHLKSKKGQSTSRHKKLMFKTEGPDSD

## CCOCCOCCO
[1]
  outcome: inactive
[2]
  outcome: inactive
[3]
  outcome: inactive
[4]
  outcome: inactive
[5]
  outcome: inactive
[6]
  outcome: inactive
[7]
  outcome: inactive
[8]
  outcome: inactive

## CCCCCCCCCCCCCCOS(=O)(=O)O
[1]
  AC50: 80.7 µM (active)
[9]
  AC50: 78.4 µM (active)
[2]
  AC50: 27.8 µM (active)
[3]
  AC50: 10.8 µM (active)
[4]
  AC50: 31.5 µM (active)
[5]
  AC50: 26.1 µM (active)
[6]
  AC50: 24.7 µM (active)
[7]
  AC50: 42.3 µM (active)
[8]
  AC50: 9.8 µM (active)

## CN(C)CCCN1c2ccccc2Sc2ccc(Cl)cc21
[1]
  outcome: inactive
[2]
  AC50: 16.3 µM (active)
[3]
  outcome: inactive
[4]
  outcome: inactive
[5]
  outcome: inactive
[6]
  outcome: inactive
[7]
  outcome: inactive
[8]
  outcome: inactive

## Cc1c(C)c2c(c(C)c1O)CCC(C)(COc1ccc(CC3SC(=O)NC3=O)cc1)O2 (stereo not given)
[1]
  AC50: 56.1 µM (active) and 34.1 µM (active)
[2]
  outcome: inactive
[3]
  outcome: inactive
[4]
  outcome: inactive
[5]
  outcome: inactive
[6]
  outcome: inactive
[7]
  outcome: inactive
[8]
  outcome: inactive

## CN(C)C(=O)NC1(c2ccccc2)CCN(CC[C@@]2(c3ccc(F)c(F)c3)CN(C(=O)c3ccccc3)CCO2)CC1
[1]
  outcome: inactive
[2]
  outcome: inactive
[3]
  outcome: inactive
[4]
  outcome: inactive
[5]
  outcome: inactive
[6]
  outcome: inactive
[7]
  outcome: inactive
[8]
  outcome: inactive

## Nc1nc(Cl)nc2c1ncn2[C@H]1C[C@H](O)[C@@H](CO)O1
[1]
  AC50: 455 nM (active) and 793 nM (active)
[9]
  AC50: 244 nM (active) and 886 nM (active)
[2]
  outcome: inactive
[3]
  outcome: inactive
[4]
  outcome: inactive
[5]
  outcome: inactive
[6]
  outcome: inactive
[7]
  outcome: inactive
[8]
  outcome: inactive

## CC(C)(C)c1ccccc1
[1]
  outcome: inactive
[2]
  AC50: 13.1 µM (active)
[3]
  outcome: inactive
[4]
  outcome: inactive
[5]
  outcome: inactive
[6]
  AC50: 5.01 µM (active)
[7]
  AC50: 4.3 µM (active)
[8]
  outcome: inactive

## COC(=O)CCCC(=O)OC
[1]
  outcome: inactive
[2]
  outcome: inactive
[3]
  outcome: inactive
[4]
  outcome: inactive
[5]
  outcome: inactive
[6]
  outcome: inactive
[7]
  outcome: inactive
[8]
  outcome: inactive

## S=c1[nH]c2ccccc2s1
[1]
  outcome: inactive
[2]
  outcome: inactive
[3]
  AC50: 11.7 µM (active)
[4]
  AC50: 36.7 µM (active)
[5]
  AC50: 42.1 µM (active)
[6]
  AC50: 40.7 µM (active)
[7]
  AC50: 10.7 µM (active)
[8]
  AC50: 11.2 µM (active)

## CCCCC(CC)CO (stereo not given)
[1]
  outcome: inactive
[9]
  outcome: inactive
[2]
  outcome: inactive
[3]
  outcome: inactive
[4]
  outcome: inactive
[5]
  outcome: inactive
[6]
  outcome: inactive
[7]
  outcome: inactive
[8]
  outcome: inactive

## NC1CCCCC1
[2]
  outcome: inactive
[3]
  outcome: inactive
[4]
  outcome: inactive
[5]
  outcome: inactive
[6]
  outcome: inactive
[7]
  outcome: inactive
[8]
  outcome: inactive

## CCc1nc(N)nc(N)c1-c1ccc(Cl)cc1
[1]
  outcome: inactive
[2]
  outcome: inactive
[3]
  outcome: inactive
[4]
  outcome: inactive
[7]
  outcome: inactive
[8]
  outcome: inactive

## C#CC(O)C(CC)CCCC (stereo not given)
[2]
  outcome: inactive
[3]
  outcome: inactive
[4]
  outcome: inactive
[5]
  outcome: inactive
[6]
  outcome: inactive
[7]
  outcome: inactive
[8]
  outcome: inactive

## CC1=C(C)S(=O)(=O)CCS1(=O)=O
[1]
  outcome: inactive
[2]
  outcome: inactive
[3]
  outcome: inactive
[4]
  outcome: inactive
[5]
  outcome: inactive
[7]
  outcome: inactive
[8]
  outcome: inactive

## COc1ccc(C(=O)Nc2nc3ccccc3c(NCc3ccccc3)c2C#N)cc1
[1]
  AC50: 63.1 µM (active)
[2]
  outcome: inactive
[3]
  outcome: inactive
[4]
  outcome: inactive
[6]
  outcome: inactive
[7]
  outcome: inactive

## CN(C)CCCN(C)CCCN(C)C
[2]
  outcome: inactive
[3]
  outcome: inactive
[4]
  outcome: inactive
[5]
  outcome: inactive
[6]
  outcome: inactive
[7]
  outcome: inactive
[8]
  outcome: inactive

## O=NO
[2]
  outcome: inactive
[3]
  outcome: inactive
[4]
  outcome: inactive
[5]
  outcome: inactive
[6]
  outcome: inactive

## CC(C)NCC(O)c1ccc(O)c(O)c1 (stereo not given)
[2]
  outcome: inactive
[3]
  outcome: inactive
[4]
  outcome: inactive
[5]
  outcome: inactive
[6]
  outcome: inactive
[7]
  outcome: inactive
[8]
  outcome: inactive

## Cc1ccc(-c2cc(C(F)(F)F)nn2-c2ccc(S(N)(=O)=O)cc2)cc1
[2]
  outcome: inactive
[3]
  outcome: inactive
[4]
  outcome: inactive
[5]
  outcome: inactive
[6]
  outcome: inactive
[7]
  outcome: inactive

## CS(=O)(=O)c1ccc([C@@H](C[C@H]2CCC(=O)C2)C(=O)Nc2cnccn2)cc1Cl
[2]
  outcome: inactive
[3]
  outcome: inactive
[4]
  outcome: inactive
[5]
  outcome: inactive
[6]
  outcome: inactive
[7]
  outcome: inactive
[8]
  outcome: inactive

## CCCCCCCCCCCCCCCCO
[2]
  outcome: inactive
[3]
  outcome: inactive
[4]
  outcome: inactive
[5]
  outcome: inactive
[6]
  outcome: inactive
[7]
  outcome: inactive
[8]
  outcome: inactive
